M1 ag parental – M1 agonist counterscreen hit in parental CHO-K1 cells; AID 602248; 360,000 tested, 0.48% active; activation, % at 3 µM; Fluo-8 calcium fluorescence; scaled to maximal ATP response, vehicle zero; in the data active = activation above about 15%;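 also: untransfected CHO-K1 host cells lacking M1 receptor as counterscreen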
CHO-K1 Ca PAM – counter-screen for M1 PAMs: effect in parental CHO-K1 cells; activation, % at 3 µM; ATP EC20, Fluo-8 calcium fluorescence; 0% at ATP EC20, 100% at ATP max; 360,000 tested, 0.02% active; AID 602247;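 active = activation above the run cutoff, the mean activation of all test compounds plus 3 SD, cut at about 40% in these data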;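 also: peak over basal fluorescence ratio in a 140 s read after ATP addition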
M1 PAM – human CHRM1 positive allosteric modulation. P11229. CHO-K1 hM1, Fluo-8 calcium fluorescence, ACh EC20; 0% = ACh EC20, 100% = maximal ACh. activation, % at 3 µM. 360,000 tested, 0.088% active; in the data active = activation above about 19%, passing the limit was not always enough
Target sequence (P11229 whole entry, looked up): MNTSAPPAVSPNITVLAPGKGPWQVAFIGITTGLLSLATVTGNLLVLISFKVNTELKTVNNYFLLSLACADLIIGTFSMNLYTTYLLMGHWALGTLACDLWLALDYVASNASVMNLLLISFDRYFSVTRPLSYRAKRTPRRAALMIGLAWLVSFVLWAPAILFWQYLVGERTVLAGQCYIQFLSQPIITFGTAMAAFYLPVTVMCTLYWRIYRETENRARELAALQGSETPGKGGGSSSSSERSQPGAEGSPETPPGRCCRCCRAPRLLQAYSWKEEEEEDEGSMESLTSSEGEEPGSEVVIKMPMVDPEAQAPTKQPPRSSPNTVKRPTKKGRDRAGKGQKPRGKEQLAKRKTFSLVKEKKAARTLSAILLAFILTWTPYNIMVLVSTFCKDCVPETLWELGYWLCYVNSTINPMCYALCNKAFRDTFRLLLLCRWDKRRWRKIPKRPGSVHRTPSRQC
CHO-K1 Ca antag – counter-screen for M1 antagonists: effect in parental CHO-K1 cells. ATP-induced calcium, Fluo-8 fluorescence. inhibition, % at 3 µM. 360,000 tested, 0.6% active;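 active = inhibition above a per-plate cutoff, the plate's mean sample inhibition plus 3 SD, cut at about 24% in these data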
CHRM1 agonist – agonists of human M1 muscarinic receptor | activation, % at 3 µM | CHO-K1 hM1, Fluo-8 calcium fluorescence, agonist mode; 0% DMSO, 100% acetylcholine EC100 | P11229 | AID 588814 | 360,000 tested, 0.33% active;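 active = activation above the run's mean compound activation plus 3 SD, cut at about 16% in these data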;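 also: peak over basal fluorescence ratio within a 140 s kinetic read after compound addition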
M1 antag – blocks human M1 muscarinic receptor; AID 588852; inhibition, % at 3 µM; CHO-K1 hM1, Fluo-8 calcium fluorescence, ACh EC80 antagonist; 360,000 tested, 1.3% active; P11229;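 active = percent inhibition above its own plate's cutoff, namely the mean of that plate's compound wells plus 3 SD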;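 also: peak over basal fluorescence ratio during 140 s after agonist addition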
A number is an active result; i = inactive; nt = no result given. Compounds with a hit are over-represented: about 2.4% of the library has one in this group of screens.

SMILES	M1 ag parental	CHO-K1 Ca PAM	M1 PAM	CHO-K1 Ca antag	CHRM1 agonist	M1 antag
CS(=O)(=O)Nc1ccccc1C(=O)OCC(=O)N1CCC(c2ccccc2)=N1	i	i	i	i	i	i
CCCCN1C(=N)N([C@@H](C)CN2CCC[C@H]2CN2C(N)=NC[C@@H]2Cc2ccccc2)C[C@H]1Cc1ccccc1	i	i	i	i	i	94
COc1ccc(CCNC(=O)C2CCCN(S(=O)(=O)c3ccccc3)C2)cc1 (centres undefined)	i	i	i	i	i	i
CC(=O)c1ccc(-c2cccc(-c3cc(=O)oc4ccc(C(C)(C)C)cc34)c2)cc1	i	i	i	i	i	i
O=C(Nc1ccc(F)cc1)Nc1cnccn1	i	i	i	i	i	i
O=S(=O)(Nc1nc2ccccc2nc1NCc1ccco1)c1ccccc1	i	i	i	25	i	i
CCn1ccc(C(=O)Nc2ncc(C)s2)n1	i	i	i	i	i	i
O=C(NCCc1ccccc1)C(=O)NCC1OCCN1S(=O)(=O)c1ccc2c(c1)OCCO2 (centres undefined)	19	i	i	i	i	i
O=C(CCNC(=O)c1ccco1)NCCN1C(=O)S/C(=C\c2ccc(F)cc2)C1=O	i	i	i	i	i	i
O=C(NCCCN1CCC(Cc2ccccc2)CC1)C1CCC(=O)N1C1CCCC1 (centres undefined)	i	i	i	i	i	i
Cc1nn(S(=O)(=O)c2cccs2)c(C)c1Sc1ccc([N+](=O)[O-])cc1	i	i	i	i	i	28
CCN(c1ccc(OC)cc1)S(=O)(=O)N1CCCC(C(=O)NCc2ccc(OC(C)C)cc2)C1 (centres undefined)	i	i	i	i	i	i
COc1ccccc1N=C1NC(=O)/C(=C/c2ccc(N(C)C)cc2)S1	32.3	i	i	28.9	22.2	i
O=C(Nc1ccc2c(c1)OCCO2)C1c2ccccc2OCC(=O)N1Cc1ccco1 (centres undefined)	i	i	nt	i	nt	nt
C/C(=N\NC(=O)c1ccccc1)c1ccc(-n2ccnc2)cc1	i	i	i	28	i	i
CCN(CC)c1ccc(/C=C(/C#N)c2nc3ccccc3[nH]2)c(OC(C)C)c1	i	i	i	i	55	64
CCC(NC(=S)NC1CCCCC1)c1ccc(C)cc1 (centres undefined)	i	i	i	i	i	i
Cc1cc(Cl)ccc1NC(=S)NCCc1ccc(Cl)cc1	i	i	i	25.5	i	i
Cc1ccc(NC(=O)CNC(=O)c2ccco2)c(Cl)c1	i	i	i	i	i	i
CCOC(=O)c1cccc(NC(=O)CSc2nncn2-c2ccccn2)c1	i	i	i	i	i	i
O=C(NCCN1CCOCC1)N1c2ccccc2Sc2ccccc21	i	i	i	i	i	62
CC1CN(S(=O)(=O)c2cccc(C(=O)N(Cc3nnc(-c4ccccc4Cl)o3)C3CC3)c2)CC(C)O1 (centres undefined)	i	i	i	i	i	i
CCOC(=O)C1=C(COC(=O)/C=C/c2ccccc2Cl)NC(=O)NC1C (centres undefined)	i	i	i	i	i	i
COc1ccccc1CNc1nc(NCc2ccccc2OC)c2sccc2n1	i	i	i	i	i	31
CCOc1ccc(NS(=O)(=O)c2cc(C(=O)N3CCN(c4ccccc4O)CC3)ccc2Cl)cc1	i	i	i	i	i	i
SMILES	M1 ag parental	CHO-K1 Ca PAM	M1 PAM	CHO-K1 Ca antag	CHRM1 agonist	M1 antag
CCCCOc1cccc(C(=O)Nc2ccc(N3CCN(CC)CC3)cc2)c1	i	i	i	i	i	75
COc1ccc(Br)cc1CN(C)C(=O)CNC(=O)c1ccc2ccccc2c1	i	i	i	i	i	29
CC(C)N(Cc1ccccc1)C(=O)CN1C(=O)COc2ccc(S(=O)(=O)N3CCCCCC3)cc21	16	i	i	i	i	i
Cc1ccnc2nc(C(=O)OCCOc3cccc(Br)c3)nn12	i	i	22.9	25.5	i	i
Cc1cc(C(=O)CCl)c(C)n1CCc1ccc(Cl)cc1	i	i	i	i	i	33
CN1C[C@@H]2C(c3ccc(Cl)nc3)C3(c4cccnc4)CC2(C3)[C@H]1c1ccccc1 (some centres undefined)	i	i	i	i	i	54
O=S(=O)(/N=C(/Nc1ccccc1)c1ccccc1O)c1ccccc1	i	i	i	i	i	i
Cc1cc(C)c(NS(=O)(=O)c2cccc3cccnc23)c(C)c1	i	i	i	26.9	i	i
O=C(Nc1ccn(Cc2ccccc2F)n1)c1ccc(COc2ccc(Br)cc2)cc1	i	i	i	i	i	33
C[N+](C)(C)CCCCCC(=O)/C=N/O	i	i	i	i	29	i
O=C(O)COCC(=O)N1CCN(C(c2ccccc2)c2ccccc2)CC1	i	i	i	i	i	57.7
Cc1ccc(NC(=S)NC2CCSc3ccccc32)cc1C (centres undefined)	i	i	i	i	i	79.1
COc1ccccc1OCC(=O)NNC(=O)C1CCN(c2ncnc3sc(C)c(C)c23)CC1	i	i	i	i	i	i
CC(C)N(Cc1cn[nH]c1-c1ccc(-c2ccccc2)cc1)Cc1nccn1C	i	i	i	i	i	i
CCNc1nc(NC(C)C)nc(Oc2ccc(/C=N/O)cc2)n1	i	i	i	i	i	i
CCOc1ccc(NS(=O)(=O)c2ccc(C(=O)NCC(c3ccco3)N(C)C)cc2)cc1 (centres undefined)	i	i	i	i	i	i
CCOc1ccccc1NC(=O)C(c1ccccc1)N1CCN(CC(=O)N2CCOCC2)CC1 (centres undefined)	i	i	i	i	i	i
Cc1cccc(Nc2nc(N)nc(CN3CCN(Cc4ccc5c(c4)OCO5)CC3)n2)c1	i	i	i	i	i	21
C(#Cc1ccccc1)C[N+]1(CC#Cc2ccccc2)CCCCC1	i	i	i	i	i	60
COc1ccc(C(=O)NNC(=S)NC(=O)c2ccc(OC)cc2)cc1	34	i	i	i	23	i
COc1ccc(CCN2CC(O)=C(c3nc(C)cs3)C2=N)cc1OC	i	i	i	i	i	i
Cc1ccc(NC(=O)COC(=O)Cc2ccccc2)cc1S(=O)(=O)N1CCOCC1	i	i	i	i	i	i

Bioassay records deposited in PubChem BioAssay by The Scripps Research Institute Molecular Screening Center.
